# Source: PubChem BioAssay (NCI)
# Compounds without any hit were thinned out: in the full panel of roughly 83,000, 20% have a hit.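 A percent growth of 40 corresponds to 60% growth inhibition; 0 means no net growth; -100 means all cells died. Active threshold: below 10.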 Unmarked numbers belong to inactive results. The source made the active and inactive calls.
# Columns and labels:
# Experiment in all cases: NCI-60 one-dose screen, 48 h (100 = growth as untreated, 0 = no growth, -100 = all killed)
# Conditions in all cases: 10 µM unless noted
# [1] = test system: NCI-H23 lung
# [2] = test system: NCI-H226 lung
# [3] = test system: NCI-H322M lung
# [4] = test system: HOP-62 NSCLC
# [5] = test system: NCI-H460 lung
# [6] = test system: HOP-92 NSCLC
# [7] = test system: NCI-H522 lung
# [8] = test system: A549/ATCC NSCLC
# [9] = test system: 786-0 renal
# [10] = test system: COLO 205 colon
SMILES,growth [1],growth [2],growth [3],growth [4],growth [5],growth [6],growth [7],growth [8],growth [9],growth [10]
COc1cc(/C=C/c2cc(/C=C/c3ccc(O)c(OC)c3)n(C(N)=O)n2)ccc1O,-4% (active),11.9%,-1.78% (active),-3.02% (active),0.571% (active),-42.8% (active),-21.2% (active),3.16% (active),-45.8% (active),-37.7% (active)
COc1ccc(-c2[nH]nc(N)c2-c2cc(OC)c3c(c2)OCO3)cc1,63.4%,84.9%,92.9%,59.8%,33.1%,69.7%,-21% (active),52%,77.6%,61.3%
Cc1ccc(-c2cc3nc(C(Cl)Cl)nc(-c4ccccc4C)n3n2)cc1,74%,100%,86.6%,68.3%,81.4%,64.7%,69.9%,23.3%,84.1%,54.1%
CC1CN(c2oc(-c3ccccc3)nc2C#N)CC(C)O1 (stereo not given),112%,92%,99.1%,103%,99.7%,123%,99.4%,104%,99.6%,116%
COc1cccc(CC(C)=C(c2ccc(OCCN3CCCCC3)cc2)c2ccc(OCCN3CCCCC3)cc2)c1,58%,79.8%,0.584% (active),31.1%,-73.3% (active),-4.48% (active),-75% (active),2.38% (active),-83.7% (active),-81.2% (active)
O=C(CSC1CCc2ccccc21)N/N=C/c1ccccc1O (stereo not given),55.5%,67.7%,22.6%,47.5%,30.9%,77.4%,7.47% (active),48.2%,66.6%,45.7%
Nc1cccc(-c2nc3sccn3c2-c2ccnc(NCCNS(=O)(=O)c3ccc(C(F)(F)F)cc3)n2)c1,56%,29.3%,42.4%,49.6%,43.5%,-6.13% (active),71.6%,30%,65.5%,58.8%
Cc1cc(C2=NNC(=O)Cc3cc4c(cc32)OCCO4)cc(C)c1N,44.2%,75.1%,44.9%,37.4%,17.6%,69%,-20.1% (active),50.7%,32.5%,9.99% (active)
c1ccc(-c2nnc(-c3ccccn3)s2)nc1,79.6%,96.8%,117%,80.4%,102%,89.7%,96.1%,102%,78.9%,109%
COc1ccc(C(=O)N2NC(=O)/C(=C/c3ccccc3F)N=C2c2ccccc2)cc1,93.5%,104%,110%,108%,106%,96.8%,102%,96.2%,102%,122%
C=C1CCC2C3(C)COC(c4ccc(N(C)C)cc4)OC3CCC2(C)C1C/C=C1/C(=O)OCC1O (stereo not given),66.4%,109%,83.1%,108%,74.2%,68.9%,74.2%,52%,96%,19.5%
